How the values were obtained:
Details in all cases: concentration: 1 μM, replicates: in singlicate; n = 1
[1] = system: TSSK3
[2] = system: TTK
[3] = system: TXK
[4] = system: TYK2(JH1domain-catalytic)
[5] = system: TYK2(JH2domain-pseudokinase)
[6] = system: TYRO3
[7] = system: ULK1
[8] = system: ULK2
[9] = system: ULK3
[10] = system: T1, VEGFR2
T1 construct: gene KDR

[11] = system: T2, VPS34
T2 construct: gene PIK3C3

[12] = system: VRK2
[13] = system: WEE1
[14] = system: WEE2
[15] = system: WNK1
[16] = system: WNK2
[17] = system: WNK3
[18] = system: WNK4
[19] = system: T3, YANK1
T3 construct: gene STK32A

[20] = system: T4, YANK2
T4 construct: gene STK32B
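Note: KINOMEscan kinase panel screen.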

| Compound | %Inh [1] | %Inh [2] | %Inh [3] | %Inh [4] | %Inh [5] | %Inh [6] | %Inh [7] | %Inh [8] | %Inh [9] | %Inh [10] | %Inh [11] | %Inh [12] | %Inh [13] | %Inh [14] | %Inh [15] | %Inh [16] | %Inh [17] | %Inh [18] | %Inh [19] | %Inh [20] |
| --- | --- | --- | --- | --- | --- | --- | --- | --- | --- | --- | --- | --- | --- | --- | --- | --- | --- | --- | --- | --- |
| Nc1nc(-c2ccc3c(N)n[nH]c3c2)cc(N2CCCC2)n1 [GSK2227430] | 17% | 11% | 0% | 0% | 46% | 0% | 0% | 0% | 2% | 0% | 0% | 0% | 35% | 0% | 0% | 0% | 8% | 0% | 0% | 0% |
| O=C(c1ccc(-c2cc(-c3c[nH]nc3-c3ccccn3)ccn2)cc1)N1CCOCC1 [GW812171] | 0% | 0% | 11% | 0% | 21% | 0% | 14% | 38% | 3% | 0% | 9% | 23% | 0% | 0% | 2% | 9% | 4% | 0% | 0% | 63% |
| Cl.Oc1cccc(Nc2ccnc3cc(-c4ccncc4)ccc23)c1 [GW494601] | 6% | 39% | 97.6% | 93.1% | 49% | 82% | 0% | 0% | 31% | 95.4% | 34% | 6% | 10% | 7% | 0% | 13% | 41% | 46% | 33% | 12% |
| CCc1ccnc(/C=C/c2n[nH]c3cc(Sc4ccccc4C(=O)NC)ccc23)c1 | 0% | 0% | 0% | 11% | 0% | 0% | 3% | 31% | 9% | 99.9% | 6% | 13% | 0% | 0% | 0% | 39% | 0% | 0% | 0% | 0% |
| c1ccc(-c2cc(-c3c[nH]nc3-c3ccccn3)ccn2)cc1 [GW576604] | 2% | 0% | 0% | 13% | 26% | 0% | 0% | 0% | 0% | 0% | 18% | 2% | 2% | 0% | 0% | 18% | 0% | 11% | 12% | 0% |
| O=c1cc(N2CCOCC2)nc2n(Cc3cccc(F)c3)ccn12 [GSK2297430] | 0% | 0% | 4% | 13% | 2% | 12% | 0% | 0% | 0% | 0% | 93.9% | 0% | 0% | 9% | 0% | 12% | 8% | 3% | 7% | 14% |
| O=c1cc(N2CCOCC2)nc2n(Cc3cccc(C(F)(F)F)c3)ccn12 [GSK2297543] | 15% | 12% | 0% | 0% | 0% | 0% | 0% | 0% | 9% | 13% | 93.9% | 0% | 6% | 10% | 2% | 0% | 19% | 22% | 0% | 0% |
| O=C(NCCCN1CCOCC1)c1cccc(Nc2nccc(Nc3ccc(Oc4ccccc4)cc3)n2)c1 [GW663929] | 10% | 21% | 0% | 30% | 44% | 5% | 1% | 2% | 11% | 13% | 0% | 17% | 31% | 0% | 11% | 14% | 33% | 0% | 0% | 0% |
| Fc1ccc(-c2ncn(CCCN3CCOCC3)c2-c2ccccn2)cc1 [SB-211742] | 0% | 0% | 5% | 0% | 0% | 8% | 0% | 0% | 0% | 0% | 20% | 0% | 21% | 11% | 0% | 0% | 5% | 0% | 0% | 0% |

— article PMC5540273 (PLoS ONE, 2017)
